Experimental data published in PubChem BioAssay AID686979 (National Center for Advancing Translational Sciences (NCATS), 2013).
Values joined by “and” are separate entries in the source; they are usually repeats but may differ in a detail not shown here. Equal values may be shown once. The whole screen tested about 420,000 compounds, of which about 50,000 (12%) were called active. Another 26% or so got no clear call; they are omitted. Only a selection was taken, and actives are over-represented in it overall. A number with no mark means an inactive call. Calls follow the shape of the dose curve; as a rule, active = well fitted inhibition curve with a large enough effect; inconclusive = small, poorly fitted or top-dose-only effect; inactive = flat fitted curve, though single readings scatter.

Test: qHTS for Inhibitors of human tyrosyl-DNA phosphodiesterase 1 (TDP1): qHTS in cells in presence of CPT; also: nearly all actives have a fitted effect of over 55% in size
Details: chicken DT40 Tdp1-/-;hTDP1 cells + 20 nM CPT, ATP luminescence, 48 h; series mostly up to 46.2 µM; activity change, negative = growth inhibition: at the top concentration
Method in brief: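 Cell growth measured by CellTiter-Glo luminescence after a minimum 48 h, 37 C compound exposure with 20 nM CPT in Tdp1-knockout DT40 cells stably expressing hTDP1, seeded 400/well; qHTS titration format.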
% is scaled to controls: 0 for no effect and ±100 for the full control effect; potency is read from the fitted curve at half-maximal effect.

| Compound | activity change, negative = growth inhibition [%] | Potency |
| --- | --- | --- |
| O=c1[nH]c(-c2cccs2)nc2ccccc12 | -22.6 |  |
| C#CCOCCOCCOCCNc1nc(N2CCOCC2)nc(N2CCN(C(=O)[C@H](Cc3ccc(O)cc3)n3cc(CCO)nn3)CC2)n1 | -10 |  |
| Cc1c(Br)c([N+](=O)[O-])nn1C(C)C(=O)Nc1nccs1 (stereo not drawn) | -29.9 |  |
| CN(CCC#N)c1ccc(C=O)cc1 | -13.6 |  |
| CCCSc1nc2[nH]ncc2c(=O)[nH]1 | -6.23 |  |
| O=[N+]([O-])c1ccccc1S(=O)(=O)Nc1cccc2cccnc12 |  | 794 nM (active) and 3.26 µM (active) |
| O=C(Nc1ccc(S(=O)(=O)Nc2ncccn2)cc1)C12CC3CC(CC(C3)C1)C2 | 10.4 |  |
| COC(=O)c1ccc(COc2ccc(/C=N/NC(=O)C(=O)Nc3ccc(OC)cc3)cc2OC)o1 | -8.05 |  |
| Cc1cc(Oc2ccc(Cl)cc2)nc(SCC(=O)c2ccccc2)n1 |  | 23.1 µM (active) |
| CCn1nc(C)c(CNC(=O)C2CCC(=O)N(Cc3cccc(F)c3)C2)c1C (stereo not drawn) | -11.6 |  |
| c1ccc(Cc2cc[n+](Cc3ccccc3)cc2)cc1 |  | 23.1 µM (active) |
| Cc1cc(Cl)c2oc(C(=O)N3CCC(O)(c4ccccc4)CC3)c(C)c2c1 | -22.6 |  |
| CC=CCn1c(SCCCc2ccccc2)nc2c1c(=O)[nH]c(=O)n2C |  | 20.6 µM (active) |
| CCCOc1ccccc1-c1nc(SCCC(=O)O)n[nH]1 | -8.61 |  |
| CCOC(=O)C(Sc1ncc(C#N)c(N)n1)C(C)C (stereo not drawn) | -28 |  |
| O=S(=O)(c1ccccc1)c1nc(Cc2ccccc2)oc1N1CCOCC1 | 1.8 |  |
| Cc1ccccc1NC(=O)c1cc2c([nH]c1=O)CC(C)(C)CC2=O | 6.13 |  |
| CS(=O)(=O)c1ccccc1C(=O)Nc1ccc2sccc2c1 | -0.774 |  |
| COc1ccc(C)cc1NC(=O)CN(C)S(=O)(=O)c1ccc2c(c1)n(C)c(=O)c(=O)n2C | -8.72 |  |
| [O-][n+]1ccc(OCc2ccccc2)cc1 | -4.31 |  |
| Cn1c(-c2ccccc2)c[n+]2c1CCCCC2 | 5.76 |  |
| COc1ccc(-c2cc(C(=O)NC(C(=O)O)C(C)C)c(C)o2)cc1OC (stereo not drawn) | 6.13 |  |
| O=C(Nc1cccc(Br)c1)C1CC(=O)N(C2CCCC2)C1 (stereo not drawn) | 0.73 |  |
| CCCN(CC(=O)Nc1ccccc1C)C(=O)c1ccc(OCC(=O)N2CCOCC2)c(OCC)c1 | -11.1 |  |
| CCCC(=O)OCC(=O)Nc1cc(Cl)ccc1[N+](=O)[O-] | 6.39 |  |

| Compound | activity change, negative = growth inhibition [%] | Potency |
| --- | --- | --- |
| O=C(O)CCCN1C(=O)C2C3c4ccccc4C(c4ccccc43)[C@@H]2C1=O (stereo partly drawn) | 36.8 |  |
| O=C(OCc1nc2ccccc2[nH]1)C1CCCCC1 | -15.7 |  |
| CC(=O)Nc1ccc(S(=O)(=O)N(C)CC(=O)NCCC2=CCCCC2)cc1 | -21.1 |  |
| Cc1ccccc1CN1CCC(CNC(=O)c2c(C)oc3ncnc(N4CCCCC4)c23)CC1 | -37.6 |  |
| CC1(Oc2ccccc2-c2ccno2)CCN(Cc2ccc(-c3ccccc3)o2)C1 (stereo not drawn) |  | 25.9 µM (active) |
| Cc1ccccc1NC(=O)CCNS(=O)(=O)c1ccc2[nH]c(=O)oc2c1 | 12 |  |
| CCN(CC)S(=O)(=O)c1ccc2[nH]cc(C(=O)NCCc3ccccc3)c(=O)c2c1 |  | 14.6 µM (active) and 23.1 µM (active) |
| O=C(Nc1nc(-c2ccncc2)cs1)C1COc2ccccc2O1 (stereo not drawn) |  | 20.6 µM (active) |
| CCC(=O)Nc1ccc2nn(-c3ccc(F)cc3)nc2c1 | -3.15 |  |
| CCCn1nc(NS(=O)(=O)c2ccccc2)c2cc3cc(C)ccc3nc21 | -16.6 |  |
| COc1cccc(NC(=O)c2ccc(S(=O)(=O)N(C)C)cc2)c1 | -1.56 |  |
| Cc1ccc(S(=O)(=O)N2CCCC(C(=O)N3CCN(C)CC3)C2)cc1 (stereo not drawn) | -6.45 |  |
| Cc1cc2cc(CNC(=O)c3cccs3)ccc2[nH]1 |  | inactive |
| OC(COc1ccc(Br)cc1)CN1CCCC1 (stereo not drawn) | -4.36 |  |
| CCOC(=O)c1cc2c(=O)n3ccccc3nc2n(CCCOC)c1=NC(=O)C(C)Oc1ccccc1 (stereo not drawn) | -8.14 |  |
| Cc1ccc(NC(=S)NCCN2CCOCC2)cc1 | 9.2 |  |
| Cc1ccc(-c2noc(CSc3nnnn3-c3ccccc3)n2)cc1 | -3.52 |  |
| CC(Oc1ccc(Cl)cc1)c1ccnn1S(C)(=O)=O (stereo not drawn) | -16.9 |  |
| O=C(N/N=C/c1ccccn1)C12CC3CC(CC(C3)C1)C2 | -3.23 |  |
| Cc1noc(C)c1S(=O)(=O)N(C)C[C@H]1Oc2ccc(NC(=O)C3CCCCC3)cc2C(=O)N([C@H](C)CO)C[C@@H]1C | -22 |  |
| O=c1n(Cc2cccc(C(F)(F)F)c2)c2ccccc2c2nc(-c3ccccc3)nn12 |  | 23.1 µM (active) |
| COc1cccc(CNS(=O)(=O)c2csc(C(N)=O)c2)c1 | -15.7 |  |
| CCc1ccc(CN(C)C(=O)CCc2nnc(-c3ccc(-c4ccccc4)cc3)o2)nc1 |  | 18.4 µM (active) |
| CC(=O)C[C@H](O)CC(=O)[C@@H]1OC(=O)[C@@H](C)C/C=C\Cc2ccccc21 | 1.45 |  |
| O=C1CCC(=O)N1CCC(=O)N(C(=O)NC1CCCCC1)C1CCCCC1 | 3.74 |  |

| Compound | activity change, negative = growth inhibition [%] | Potency |
| --- | --- | --- |
| COc1cc(C(=O)NCC(=O)N2CC=C(c3ccccc3)CC2)cc(OC)c1OC |  | 16.4 µM (active) |
| COC(=O)c1c(NC(=O)c2cc(=O)c3c(C)cc(C)cc3o2)sc2c1CCCC2 | 6.35 |  |
| COc1ccc(CC(=O)OC(C)C(=O)Nc2ccc(S(N)(=O)=O)cc2)cc1 (stereo not drawn) | 1.71 |  |
| O=C1CSc2ccc(C(=O)NCc3ccccn3)cc2N1 | -1.26 |  |
| CC(NC(=O)COc1cccnc1[N+](=O)[O-])c1ccc(Cl)cc1Cl (stereo not drawn) | -21.6 |  |
| COc1ccc(Nc2ncnc3sc(-c4ccccc4)cc23)c(OC)c1 | -21.8 |  |
| Cc1ccc(S(=O)(=O)N2CCCCC2)cc1C(=O)N1CCN(CCO)CC1 | -19.4 |  |
| CCOc1ccc(S(=O)(=O)N2CCC(C(=O)OCc3ccc(OC)cc3)CC2)cc1 | -15.7 |  |
| CC(C)(C)C1C/C(=C/c2ccco2)C(=O)/C(=C/c2ccco2)C1 (stereo not drawn) |  | 23.1 µM (active) |
| CS(=O)(=O)N(Cc1ccccc1Cl)c1ccc(C(=O)NCc2cccnc2)cc1 |  | 23.1 µM (active) |
| O=C(COC(=O)Cc1ccccc1F)NNC(=O)c1ccc(Cl)cc1 | -7.31 |  |
| O=C(NCCCO)/C(=C\C=C\c1ccccc1)NC(=O)c1ccccc1Cl | -12.1 |  |
| O=C1N[C@H](Cc2c[nH]c3ccccc23)COC(=O)[C@H](Cc2ccc(F)cc2)C/C=C\C[C@H]1CC(=O)N(CCO)Cc1ccccc1 |  | 23.1 µM (active) |
| COc1cc(C=NC2CCCCC2)ccc1O | 4.14 |  |
| N#Cc1nc(COc2ccc(Cl)cc2)oc1N1CCCC1 | -22 |  |
| Cc1oc(-c2ccccc2F)nc1CN1CCC(C(=O)NCCc2ccc(Cl)cc2)CC1 |  | 13 µM (active) |
| Cc1ccccc1Nc1nn2c(=O)c3ccc(C(=O)NCCc4ccc(Cl)cc4)cc3nc2s1 |  | 5.8 µM (active) |
| O=S(=O)(c1ccccc1)c1nc(-c2ccccc2F)oc1NCc1cccnc1 | -2.08 |  |
| CC1CC(C)CN(C(=O)C2CC(=O)N(c3ccc(F)cc3)C2)C1 (stereo not drawn) | -20.7 |  |
| COc1ccccc1C(=O)NCCC(=O)NCC(c1ccco1)N1CCCCC1 (stereo not drawn) | -7.77 |  |
| Cc1ccc(NC2=C(c3ccc(C(F)(F)F)cc3)C(=O)c3ccccc32)cc1F |  | 8.2 µM (active) |
| CC(=O)Nc1ccc(S(=O)(=O)N2CCCC2C(=O)O)cc1 (stereo not drawn) | 6.9 |  |
| COc1ccc(CCNC(=O)CCc2ccccc2O)cc1OC | -0.264 |  |
| CC(C)NC(=O)COCc1cc(-c2ccc3c(c2)OCO3)on1 | -0.118 |  |
| CC(=O)NCCc1nc2cc(NC(=O)c3ccccc3)ccc2n1C | -18.5 |  |

| Compound | activity change, negative = growth inhibition [%] | Potency |
| --- | --- | --- |
| COc1cccc(/C=N/Nc2cc(C)nc(-c3ccccc3O)n2)c1O |  | 18.4 µM (active) |
| COC(=O)c1ccc(NCc2cc(O)ccc2O)cc1 |  | 4.61 µM (active) |
| COc1ccc(C(CNC(=O)CSc2ccccc2)N2CCOCC2)cc1 (stereo not drawn) | -14.8 |  |
| CCCCCn1c(=O)c(C(=O)OCC)c(Cl)c2ccccc21 | -8.41 |  |
| CC1(C)CN(CCc2ccccc2)C(=O)[C@H]1CC(=O)Nc1ccc(Br)cc1 | -10.9 |  |
| CCSc1nc(O)c(C(c2cccc(OC)c2)c2c(O)nc(SCC)[nH]c2=O)c(=O)[nH]1 | 13.5 |  |
| O=C(COc1ccc(Cl)cc1Cl)NCCCNC(=O)c1cnccn1 | 2.77 |  |
| COc1ccc2c(c1)C(c1cccs1)=NNC(c1cccnc1)=N2 | -2.75 |  |
| COc1ccc(NC(=O)C/C(C)=N/NC(=O)c2cnccn2)cc1Cl | -9.25 |  |
| O=C(Oc1ccc(Br)cc1)c1cccnc1 | 22.8 |  |
| N#C/C(=C\N1CCOCC1)S(=O)(=O)c1ccc(Cl)cc1 | -4.67 |  |
| O=C(CCNS(=O)(=O)c1ccccc1)NCCCc1ccccc1 | -1.9 |  |
| O=C(NCCCNc1ccc([N+](=O)[O-])cc1Cl)c1ccccc1F | 6.04 |  |
| CCOC(=O)c1ccc(NC(=O)CNC(=O)c2ccco2)cc1 | -0.879 |  |
| CCc1c(C)c2ccc(OC3CCCCC3=O)cc2oc1=O (stereo not drawn) | -10.3 |  |
| C=CCn1c(SCC(=O)Nc2nc3ccccc3s2)nnc1-c1ccccc1O | -15.4 |  |
| COCCNc1cc(-c2c(C)noc2C)ncn1 | -19.5 |  |
| CCOc1ccc(NC(=O)C/C(C)=N/NC(=O)Cc2cccs2)cc1 | 17.8 |  |
| O=C(Cc1ccccc1)Nc1ccc(C(=O)Nc2ccccc2C(=O)O)cc1 | 10.8 |  |
| CCCCN=C1C([N+](=O)[O-])=CC=C2C1=NC1(CCCCC1)N2O | -26.7 |  |
| Cc1ccc(OCCCC(=O)Nc2ccc(N3CCOCC3)cc2)cc1 | -17.8 |  |
| Cc1nc2cnc(Nc3ccccc3)nc2n(C[C@H]2CCCO2)c1=O | 5.94 |  |
| CCOC(=O)c1c(NC(=O)NC(C)(C)C)sc2c1CCN(C)C2 | 12.6 |  |
